Test results from paper PMC7862700, “An all-to-all approach to the identification of sequence-specific readers for epigenetic DNA modifications on cytosine”.

Assays:
Assay in all cases: DAPPL (digital affinity profiling via proximity ligation, sequencing); 10 mM Tris-HCl pH 7.5, 50 mM NaCl, 1 mM DTT, 4% glycerol, room temperature, 30 min; GST-TFs on glutathione beads, 16-mer random dsDNA library, 0.1% formaldehyde crosslink after washing; high values mean tight binding
FLI1 = target: T1, FLI1 (Homo sapiens, UniProt Q01543 1-452); conditions: protein: recombinant; tags: N-terminal GST; dsDNA, one strand shown
T1 sequence: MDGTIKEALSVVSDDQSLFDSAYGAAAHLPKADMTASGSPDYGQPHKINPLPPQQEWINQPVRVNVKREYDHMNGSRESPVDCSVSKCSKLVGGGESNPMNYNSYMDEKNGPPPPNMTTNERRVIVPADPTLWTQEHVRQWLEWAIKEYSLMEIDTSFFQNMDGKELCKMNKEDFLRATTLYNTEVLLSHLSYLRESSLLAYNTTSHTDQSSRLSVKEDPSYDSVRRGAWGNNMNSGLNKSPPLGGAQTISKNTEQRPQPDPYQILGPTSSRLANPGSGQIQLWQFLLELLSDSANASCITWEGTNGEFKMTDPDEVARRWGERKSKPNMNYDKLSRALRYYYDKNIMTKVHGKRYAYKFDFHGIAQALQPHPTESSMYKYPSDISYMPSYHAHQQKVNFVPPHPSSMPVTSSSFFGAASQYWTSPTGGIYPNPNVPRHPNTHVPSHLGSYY
In short: (§1)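 GST fusions of human transcription factors were expressed in yeast and captured with glutathione beads. Once given DNA barcodes and pooled alongside a tag-only sample, they were incubated for 30 min at room temperature with 200 nmole of a random double-stranded 16-mer DNA library in Tris/NaCl/DTT/glycerol buffer, then washed, crosslinked (0.1% formaldehyde), proximity-ligated, PCR-amplified and sequenced on an Illumina NextSeq500. The binding signal of each hexamer is its read frequency for a factor divided by its frequency for the tag-only sample.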

ELK1 = target: T2, ELK1 (Homo sapiens, UniProt P19419 1-428); conditions: protein: recombinant; tags: N-terminal GST; dsDNA, one strand shown
T2 sequence: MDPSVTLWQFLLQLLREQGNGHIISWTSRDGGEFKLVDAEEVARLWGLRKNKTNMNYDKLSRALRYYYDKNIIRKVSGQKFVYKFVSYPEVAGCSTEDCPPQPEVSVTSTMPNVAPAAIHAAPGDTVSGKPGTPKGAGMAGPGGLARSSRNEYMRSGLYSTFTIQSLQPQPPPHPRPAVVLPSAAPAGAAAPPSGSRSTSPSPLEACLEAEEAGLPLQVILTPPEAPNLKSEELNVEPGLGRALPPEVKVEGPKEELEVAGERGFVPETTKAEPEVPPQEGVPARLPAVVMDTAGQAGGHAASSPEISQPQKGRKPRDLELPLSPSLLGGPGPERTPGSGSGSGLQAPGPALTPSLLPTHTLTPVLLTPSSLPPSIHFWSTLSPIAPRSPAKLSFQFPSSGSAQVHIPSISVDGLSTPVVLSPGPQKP
In short: as §1

GABPA = target: T3, GABPA (Homo sapiens, UniProt Q06546 1-454); conditions: protein: recombinant; tags: N-terminal GST; dsDNA, one strand shown
T3 sequence: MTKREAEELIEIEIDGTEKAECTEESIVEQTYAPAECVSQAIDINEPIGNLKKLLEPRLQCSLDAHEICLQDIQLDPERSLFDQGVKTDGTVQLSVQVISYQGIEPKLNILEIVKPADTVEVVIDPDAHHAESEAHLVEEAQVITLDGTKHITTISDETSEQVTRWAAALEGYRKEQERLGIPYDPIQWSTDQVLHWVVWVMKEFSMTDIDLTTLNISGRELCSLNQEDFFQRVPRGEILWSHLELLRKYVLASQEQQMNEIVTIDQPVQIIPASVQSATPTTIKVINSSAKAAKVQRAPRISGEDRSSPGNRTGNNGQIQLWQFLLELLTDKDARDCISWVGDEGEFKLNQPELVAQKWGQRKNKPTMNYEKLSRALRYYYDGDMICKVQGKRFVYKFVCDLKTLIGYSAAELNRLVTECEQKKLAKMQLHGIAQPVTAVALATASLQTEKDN
In short: as §1

ERG = target: T4, ERG (Homo sapiens, UniProt P11308 1-479); conditions: protein: recombinant; tags: N-terminal GST; dsDNA, one strand shown
T4 sequence: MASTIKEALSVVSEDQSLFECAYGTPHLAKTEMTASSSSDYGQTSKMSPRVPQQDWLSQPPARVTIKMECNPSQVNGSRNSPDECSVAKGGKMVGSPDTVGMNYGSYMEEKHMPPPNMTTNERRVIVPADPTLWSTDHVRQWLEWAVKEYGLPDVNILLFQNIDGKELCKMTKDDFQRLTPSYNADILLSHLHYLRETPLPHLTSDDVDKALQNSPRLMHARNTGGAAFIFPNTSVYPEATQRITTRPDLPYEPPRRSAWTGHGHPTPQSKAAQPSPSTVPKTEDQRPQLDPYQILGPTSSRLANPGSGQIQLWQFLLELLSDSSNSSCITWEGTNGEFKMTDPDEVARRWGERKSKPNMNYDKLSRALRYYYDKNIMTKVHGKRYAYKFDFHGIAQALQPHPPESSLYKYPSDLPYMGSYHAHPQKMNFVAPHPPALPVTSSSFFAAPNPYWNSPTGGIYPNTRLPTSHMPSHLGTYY
In short: as §1

ELF1 = ELF1 (Homo sapiens, UniProt P32519 1-619); conditions: protein: recombinant; tags: N-terminal GST; dsDNA, one strand shown
Chain of ELF1 (P32519 whole entry): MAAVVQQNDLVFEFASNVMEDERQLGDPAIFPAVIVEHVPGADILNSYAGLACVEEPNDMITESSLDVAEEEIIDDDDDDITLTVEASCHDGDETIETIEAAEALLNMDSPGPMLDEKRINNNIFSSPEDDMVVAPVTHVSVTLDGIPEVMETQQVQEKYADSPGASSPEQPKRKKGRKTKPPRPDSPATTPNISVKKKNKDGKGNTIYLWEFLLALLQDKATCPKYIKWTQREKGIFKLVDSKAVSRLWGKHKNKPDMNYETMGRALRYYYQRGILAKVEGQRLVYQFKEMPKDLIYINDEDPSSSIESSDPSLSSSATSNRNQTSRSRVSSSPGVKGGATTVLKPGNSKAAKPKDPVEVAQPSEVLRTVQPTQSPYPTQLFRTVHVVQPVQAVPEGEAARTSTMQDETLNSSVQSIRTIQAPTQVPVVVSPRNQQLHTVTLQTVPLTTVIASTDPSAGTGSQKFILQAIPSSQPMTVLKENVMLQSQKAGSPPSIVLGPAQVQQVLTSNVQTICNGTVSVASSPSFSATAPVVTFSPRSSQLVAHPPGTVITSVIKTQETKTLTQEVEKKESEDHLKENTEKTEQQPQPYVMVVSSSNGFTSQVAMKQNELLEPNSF
In short: as §1

EHF = target: T5, EHF (Homo sapiens, UniProt Q9NZC4 1-300); conditions: protein: recombinant; tags: N-terminal GST; dsDNA, one strand shown
T5 sequence: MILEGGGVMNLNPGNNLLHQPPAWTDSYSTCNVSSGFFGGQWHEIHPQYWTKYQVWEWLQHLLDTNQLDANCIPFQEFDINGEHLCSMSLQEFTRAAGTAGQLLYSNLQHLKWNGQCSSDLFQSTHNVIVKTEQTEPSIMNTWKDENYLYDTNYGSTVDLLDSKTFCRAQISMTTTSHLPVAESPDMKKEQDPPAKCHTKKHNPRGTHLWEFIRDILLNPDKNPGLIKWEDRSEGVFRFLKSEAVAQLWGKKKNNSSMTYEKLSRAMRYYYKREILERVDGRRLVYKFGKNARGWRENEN
In short: as §1

SPI1 = SPI1 (Homo sapiens, UniProt P17947 1-270); conditions: protein: recombinant; tags: N-terminal GST; dsDNA, one strand shown
In short: as §1

SPIB = SPIB (Homo sapiens, UniProt Q01892 1-262); conditions: protein: recombinant; tags: N-terminal GST; dsDNA, one strand shown
Chain of SPIB (Q01892 whole entry): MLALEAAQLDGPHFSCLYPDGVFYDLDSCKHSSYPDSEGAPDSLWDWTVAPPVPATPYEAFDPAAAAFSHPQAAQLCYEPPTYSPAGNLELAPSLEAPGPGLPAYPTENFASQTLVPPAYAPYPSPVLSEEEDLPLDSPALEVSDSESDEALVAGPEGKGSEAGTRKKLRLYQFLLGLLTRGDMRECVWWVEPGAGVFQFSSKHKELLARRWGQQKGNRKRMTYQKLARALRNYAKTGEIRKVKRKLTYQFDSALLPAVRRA
In short: as §1

ELK3 = target: T6, ELK3 (Homo sapiens, UniProt P41970 1-407); conditions: protein: recombinant; tags: N-terminal GST; dsDNA, one strand shown
T6 sequence: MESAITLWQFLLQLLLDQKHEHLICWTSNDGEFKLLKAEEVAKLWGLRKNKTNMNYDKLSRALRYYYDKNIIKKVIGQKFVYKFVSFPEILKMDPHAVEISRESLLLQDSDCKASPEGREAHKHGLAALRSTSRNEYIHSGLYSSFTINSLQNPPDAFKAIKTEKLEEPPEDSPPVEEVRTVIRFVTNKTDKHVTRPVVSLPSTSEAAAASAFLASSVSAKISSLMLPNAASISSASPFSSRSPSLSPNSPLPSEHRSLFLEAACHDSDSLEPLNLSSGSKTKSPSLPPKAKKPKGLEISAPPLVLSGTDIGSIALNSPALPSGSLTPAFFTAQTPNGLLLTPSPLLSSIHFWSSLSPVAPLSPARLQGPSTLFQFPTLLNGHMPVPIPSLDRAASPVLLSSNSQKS
In short: as §1

FEV = target: T7, FEV (Homo sapiens, UniProt Q99581 1-238); conditions: protein: recombinant; tags: N-terminal GST; dsDNA, one strand shown
T7 sequence: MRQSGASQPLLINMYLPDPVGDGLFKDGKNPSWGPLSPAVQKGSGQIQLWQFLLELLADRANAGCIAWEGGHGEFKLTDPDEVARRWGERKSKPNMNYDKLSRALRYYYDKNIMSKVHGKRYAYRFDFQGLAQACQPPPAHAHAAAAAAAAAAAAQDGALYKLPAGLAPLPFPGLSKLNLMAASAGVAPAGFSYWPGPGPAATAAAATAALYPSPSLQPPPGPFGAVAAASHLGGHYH
In short: as §1

ETV5 = ETV5 (Homo sapiens, UniProt P41161 1-510); conditions: protein: recombinant; tags: N-terminal GST; dsDNA, one strand shown
Chain of ETV5 (P41161 whole entry): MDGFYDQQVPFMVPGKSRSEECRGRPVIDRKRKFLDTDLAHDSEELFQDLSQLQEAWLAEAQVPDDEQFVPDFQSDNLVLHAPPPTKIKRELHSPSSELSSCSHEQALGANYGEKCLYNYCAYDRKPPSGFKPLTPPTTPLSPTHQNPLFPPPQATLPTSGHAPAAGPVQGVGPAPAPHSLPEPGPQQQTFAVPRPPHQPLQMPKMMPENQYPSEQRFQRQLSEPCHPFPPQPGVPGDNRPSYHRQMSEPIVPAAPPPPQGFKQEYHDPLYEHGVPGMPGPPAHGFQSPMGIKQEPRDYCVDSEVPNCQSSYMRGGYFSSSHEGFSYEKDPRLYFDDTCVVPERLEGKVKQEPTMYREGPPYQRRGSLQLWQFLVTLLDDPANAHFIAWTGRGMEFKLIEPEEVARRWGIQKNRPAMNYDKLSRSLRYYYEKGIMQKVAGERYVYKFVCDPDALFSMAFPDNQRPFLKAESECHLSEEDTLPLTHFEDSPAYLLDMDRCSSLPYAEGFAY
In short: as §1

HSF1 = HSF1 (Homo sapiens, UniProt Q00613 1-529); conditions: protein: recombinant; tags: N-terminal GST; chain copies: 3; dsDNA, one strand shown
Chain of HSF1 (Q00613 whole entry): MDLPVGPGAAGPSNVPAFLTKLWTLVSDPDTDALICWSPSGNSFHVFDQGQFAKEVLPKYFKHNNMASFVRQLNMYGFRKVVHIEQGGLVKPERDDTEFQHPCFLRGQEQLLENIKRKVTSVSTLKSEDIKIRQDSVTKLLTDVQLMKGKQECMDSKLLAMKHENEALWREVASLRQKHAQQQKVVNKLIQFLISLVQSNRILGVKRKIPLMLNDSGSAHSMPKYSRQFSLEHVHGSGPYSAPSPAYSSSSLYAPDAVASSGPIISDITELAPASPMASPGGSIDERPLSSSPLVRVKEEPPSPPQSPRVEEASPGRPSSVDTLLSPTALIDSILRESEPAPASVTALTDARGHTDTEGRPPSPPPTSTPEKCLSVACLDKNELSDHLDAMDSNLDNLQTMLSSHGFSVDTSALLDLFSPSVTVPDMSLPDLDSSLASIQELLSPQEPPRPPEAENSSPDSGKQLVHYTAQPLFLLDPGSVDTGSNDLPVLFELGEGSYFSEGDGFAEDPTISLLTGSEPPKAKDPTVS
In short: as §1

SPIC = target: T8, SPIC (Homo sapiens, UniProt Q8N5J4 1-248); conditions: protein: recombinant; tags: N-terminal GST; dsDNA, one strand shown
T8 sequence: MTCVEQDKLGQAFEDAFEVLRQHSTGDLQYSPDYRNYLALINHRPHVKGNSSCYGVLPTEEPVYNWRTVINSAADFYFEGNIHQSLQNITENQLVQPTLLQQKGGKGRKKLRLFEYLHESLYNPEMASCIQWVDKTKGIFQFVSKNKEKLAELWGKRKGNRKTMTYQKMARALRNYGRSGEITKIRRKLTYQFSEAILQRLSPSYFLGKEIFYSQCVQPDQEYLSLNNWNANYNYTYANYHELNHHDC
In short: as §1

ELF4 = ELF4 (Homo sapiens, UniProt Q99607 1-663); conditions: protein: recombinant; tags: N-terminal GST; dsDNA, one strand shown
Chain of ELF4 (Q99607 whole entry): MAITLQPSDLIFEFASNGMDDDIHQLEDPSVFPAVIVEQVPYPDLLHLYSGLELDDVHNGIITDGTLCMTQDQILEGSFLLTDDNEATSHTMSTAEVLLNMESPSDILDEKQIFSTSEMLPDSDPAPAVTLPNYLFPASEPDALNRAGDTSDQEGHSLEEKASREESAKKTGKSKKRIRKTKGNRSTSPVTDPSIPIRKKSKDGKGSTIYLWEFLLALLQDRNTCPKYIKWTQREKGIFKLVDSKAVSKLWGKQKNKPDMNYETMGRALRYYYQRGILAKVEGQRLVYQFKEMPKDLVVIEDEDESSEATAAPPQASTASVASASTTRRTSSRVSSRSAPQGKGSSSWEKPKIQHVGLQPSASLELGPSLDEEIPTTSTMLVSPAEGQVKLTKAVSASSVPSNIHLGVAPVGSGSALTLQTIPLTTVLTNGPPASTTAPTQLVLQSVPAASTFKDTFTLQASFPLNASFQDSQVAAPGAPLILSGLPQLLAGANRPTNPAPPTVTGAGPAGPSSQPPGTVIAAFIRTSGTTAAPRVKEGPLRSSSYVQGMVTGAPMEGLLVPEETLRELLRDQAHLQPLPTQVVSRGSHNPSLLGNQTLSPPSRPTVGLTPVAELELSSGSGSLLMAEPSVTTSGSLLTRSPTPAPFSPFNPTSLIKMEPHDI
In short: as §1

ELK4 = target: T9, ELK4 (Homo sapiens, UniProt P28324-2 1-405); conditions: protein: recombinant; tags: N-terminal GST; dsDNA, one strand shown
T9 sequence: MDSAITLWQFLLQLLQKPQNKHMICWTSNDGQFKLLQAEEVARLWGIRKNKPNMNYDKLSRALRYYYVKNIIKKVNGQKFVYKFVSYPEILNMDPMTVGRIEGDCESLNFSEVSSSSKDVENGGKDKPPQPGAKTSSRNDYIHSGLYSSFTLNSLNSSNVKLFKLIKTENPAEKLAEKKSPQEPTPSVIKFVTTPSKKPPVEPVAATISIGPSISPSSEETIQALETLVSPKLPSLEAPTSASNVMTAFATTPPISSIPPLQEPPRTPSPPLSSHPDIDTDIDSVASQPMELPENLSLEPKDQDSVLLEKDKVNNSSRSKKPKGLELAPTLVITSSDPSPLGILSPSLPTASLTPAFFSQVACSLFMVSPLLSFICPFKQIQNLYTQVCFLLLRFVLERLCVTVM
In short: as §1

ETV2 = target: T10, ETV2 (Homo sapiens, UniProt O00321 1-342); conditions: protein: recombinant; tags: N-terminal GST; dsDNA, one strand shown
T10 sequence: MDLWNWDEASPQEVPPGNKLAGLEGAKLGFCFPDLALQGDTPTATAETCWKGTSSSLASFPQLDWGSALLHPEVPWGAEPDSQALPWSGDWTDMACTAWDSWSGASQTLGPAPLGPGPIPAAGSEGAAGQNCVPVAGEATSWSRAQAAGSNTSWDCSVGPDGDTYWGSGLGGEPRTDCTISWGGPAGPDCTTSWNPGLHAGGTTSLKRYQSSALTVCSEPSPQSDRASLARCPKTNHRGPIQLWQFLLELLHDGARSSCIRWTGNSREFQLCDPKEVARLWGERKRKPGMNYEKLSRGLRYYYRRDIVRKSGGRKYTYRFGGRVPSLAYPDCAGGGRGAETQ
In short: as §1

ELF3 = target: T11, ELF3 (Homo sapiens, UniProt P78545 1-371); conditions: protein: recombinant; tags: N-terminal GST; dsDNA, one strand shown
T11 sequence: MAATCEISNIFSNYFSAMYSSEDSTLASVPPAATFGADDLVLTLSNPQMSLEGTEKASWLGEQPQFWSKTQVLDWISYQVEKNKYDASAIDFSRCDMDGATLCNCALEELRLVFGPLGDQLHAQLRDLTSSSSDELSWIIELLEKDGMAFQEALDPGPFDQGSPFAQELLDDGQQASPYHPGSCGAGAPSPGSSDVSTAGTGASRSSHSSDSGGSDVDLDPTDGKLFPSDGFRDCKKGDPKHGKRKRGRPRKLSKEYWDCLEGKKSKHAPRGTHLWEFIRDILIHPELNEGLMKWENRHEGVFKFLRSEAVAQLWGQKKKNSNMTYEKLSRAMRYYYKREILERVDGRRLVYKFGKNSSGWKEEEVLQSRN
In short: as §1

CRX = CRX (Homo sapiens, UniProt O43186 1-299); conditions: protein: recombinant; tags: N-terminal GST; dsDNA, one strand shown
Chain of CRX (O43186 whole entry): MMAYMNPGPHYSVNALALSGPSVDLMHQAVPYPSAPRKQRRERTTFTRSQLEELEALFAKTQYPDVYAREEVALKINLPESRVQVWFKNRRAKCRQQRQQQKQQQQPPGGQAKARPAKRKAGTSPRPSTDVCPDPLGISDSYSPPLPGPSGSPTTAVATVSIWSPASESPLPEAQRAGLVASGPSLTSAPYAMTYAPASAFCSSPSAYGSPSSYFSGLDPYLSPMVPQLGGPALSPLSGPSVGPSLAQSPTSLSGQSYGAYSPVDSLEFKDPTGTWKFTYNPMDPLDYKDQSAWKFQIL
In short: as §1

ETV1 = ETV1 (Homo sapiens, UniProt P50549 1-477); conditions: protein: recombinant; tags: N-terminal GST; dsDNA, one strand shown
Chain of ETV1 (P50549 whole entry): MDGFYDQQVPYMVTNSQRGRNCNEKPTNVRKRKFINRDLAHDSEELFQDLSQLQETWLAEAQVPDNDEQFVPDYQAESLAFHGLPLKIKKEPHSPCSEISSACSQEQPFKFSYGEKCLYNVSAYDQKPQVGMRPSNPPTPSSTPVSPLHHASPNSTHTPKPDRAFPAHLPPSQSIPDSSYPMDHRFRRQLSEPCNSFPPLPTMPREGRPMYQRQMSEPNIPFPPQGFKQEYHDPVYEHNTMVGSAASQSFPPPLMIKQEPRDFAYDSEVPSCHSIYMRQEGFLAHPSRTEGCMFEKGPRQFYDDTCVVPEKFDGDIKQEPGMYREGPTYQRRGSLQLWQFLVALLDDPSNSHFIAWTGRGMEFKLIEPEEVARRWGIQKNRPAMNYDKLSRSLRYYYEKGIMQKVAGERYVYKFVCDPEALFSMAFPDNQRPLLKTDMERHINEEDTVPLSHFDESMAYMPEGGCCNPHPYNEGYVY
In short: as §1

In the case of CCCACT, the binding signal (FLI1) is reported as 1.36 fold enrichment (6-mer frequency, TF over GST control), the binding signal (ELK1) is reported as 1.45 fold enrichment (6-mer frequency, TF over GST control) and the binding signal (GABPA) is reported as 1.26 fold enrichment (6-mer frequency, TF over GST control). The binding signal (ERG) was 1.35 fold enrichment (6-mer frequency, TF over GST control), the binding signal (ELF1) was 1.38 fold enrichment (6-mer frequency, TF over GST control) and the binding signal (EHF) was 1.46 fold enrichment (6-mer frequency, TF over GST control). The binding signal (SPI1) was 1.39 fold enrichment (6-mer frequency, TF over GST control), the binding signal (SPIB) was 1.26 fold enrichment (6-mer frequency, TF over GST control) and the binding signal (ELK3) was 1.42 fold enrichment (6-mer frequency, TF over GST control). For the same sequence, the binding signal (FEV) was 1.5 fold enrichment (6-mer frequency, TF over GST control), the binding signal (ETV5) was 1.33 fold enrichment (6-mer frequency, TF over GST control) and the binding signal (HSF1) was 1.07 fold enrichment (6-mer frequency, TF over GST control). The binding signal (SPIC) was 1.27 fold enrichment (6-mer frequency, TF over GST control), the binding signal (ELF4) was 1.43 fold enrichment (6-mer frequency, TF over GST control) and the binding signal (ELK4) was 1.24 fold enrichment (6-mer frequency, TF over GST control). The binding signal (ETV2) was 1.37 fold enrichment (6-mer frequency, TF over GST control), the binding signal (ELF3) was 1.18 fold enrichment (6-mer frequency, TF over GST control) and the binding signal (CRX) was 1.14 fold enrichment (6-mer frequency, TF over GST control). For the same sequence, the binding signal (ETV1) was 1.34 fold enrichment (6-mer frequency, TF over GST control).
